Test results from PubChem BioAssay (NCATS).
Records with an inconclusive call do not appear. Activity calls are given as the source filed them. Calls come from the whole dose curve; as a rule, active = well fitted cell-killing curve with a large enough effect; inconclusive = small, poorly fitted or top-dose-only effect; inactive = flat fitted curve, though single readings scatter.

Assay: Cell Viability - SH-SY5Y (AID 544); note: nearly all actives have a fitted effect of over 55% in size;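 for viability change, negative = cytotoxic: 0% = DMSO alone and -100% = 100 µM tamoxifen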
Details: SH-SY5Y neuroblastoma cell viability; viability change, negative = cytotoxic: at 92.2 µM (top of the series)
Source text: NIH Chemical Genomics Center [NCGC]
NIH Molecular Libraries Screening Centers Network [MLSCN]
National Institutes of Environmental Health Sciences [NIEHS]
National Toxicology Program [NTP]
We have developed a 1536-well cell-based assay for quantitative high throughput screening (qHTS) against a number of cell lines to determine in vitro cytotoxicity of small molecules. This particular assay uses the SH-SY5Y cell line which is derived from human neuroblastoma.
NCGC Assay Protocol Summary:
The CellTiter-Glo luminescent cell viability assay (Promega) is a homogeneous method to measure the number of viable cells in culture. The end point readout of this assay is based on quantitation of intracellular ATP, an indicator of metabolic activity, using the luciferase reaction. Luciferase catalyzes the oxidation of beetle Luciferin to oxyluciferin and light in the presence of ATP. The luminescent signal is proportional to amount of ATP present.
Using the CellTiter-Glo luminescent cell viability assay, the amount of cellular ATP was measured in the SH-SY5Y cell line with complete culture medium following compound treatment for 40 hours. The assay was performed in opaque white Kalypsys 1536-well plates. In the screen, tamoxifen and doxorubicin were used as positive controls. Library compounds were measured for their ability to cause acute toxicity in the cell line, as reflected by a decrease in intracellular ATP levels, in a concentration-dependent manner. […] AC50 values were determined from concentration-response data modeled with the standard Hill equation.
qHTS protocol for CellTiter Glo SH-SY5Y cellular assay
[Step] [Parameter] [Value] [Description]
1. Reagent; 5 uL; 1500 SH-SY5Y cells/well
2. Time; 5 hr; 37 °C incubation
4. Controls; 23 nL; Tamoxifen 0.34 uM to 100 uM & Doxorubicin 0.02 nM to 100 uM
5. Time; 40 hr; 37 °C incubation
6. Reagent; 5 uL; CellTiter Glo reagent
7. Time; 20 min; Room Temperature
8. Detection; Luminescence; Viewlux plate reader
Keywords: cell viability, cytotoxicity, SH-SY5Y cell line, luminescence, NTPHTS, NTPHTS_NCGC, NIEHS, EPA, DSSTox, MLSMR, MLSCN, NIH Roadmap, qHTS, NCGC
Potency is the fitted concentration of half-maximal effect.

SMILES | viability change, negative = cytotoxic | Potency
O=C(O)c1ccc([N+](=O)[O-])cc1 | -15.3% (inactive) | 
CC(=O)CC(=O)Nc1ccccc1 | -14.2% (inactive) | 
Nc1ccc(N)c(Cl)c1 | -99% (active) | 
Cc1c2ccccc2c(C)c2c1ccc1ccccc12 |  | 7.94 µM (active)
CCCCCCCC/C=C\CCCCCCCC(=O)N(CCO)CCO | -99.3% (active) | 
Cc1c(N)cccc1Cl | -2.98% (inactive) | 
Cc1cc(=O)oc2cc(O)cc(O)c12 | -12.9% (inactive) | 
C=CC(=O)CC | -3.46% (inactive) | 
Cc1ccc(N)cc1[N+](=O)[O-] | -9.43% (inactive) | 
Brc1ccc(-c2ccccc2)cc1 | 4.84% (inactive) | 
CC(/C=C/C=C(C)/C=C/C(=O)O)=C\C=C\C=C(C)\C=C\C=C(C)\C=C\C(=O)O | -97% (active) | 
c1ccncc1 | -2.01% (inactive) | 
CC(=O)OC1CC(C)OC(C)O1 (stereo not given) | -15.1% (inactive) | 
OCC(CBr)(CBr)CBr | -8.62% (inactive) | 
c1cc2c3c(c1)ccc1cccc(c13)C2 | 4.44% (inactive) | 
CC(C)S | 1.29% (inactive) | 
C=CC(C)(O)CCCC(C)CCCC(C)CCCC(C)C (stereo not given) | -9.18% (inactive) | 
CC(=O)c1ccc(Cl)c(Cl)c1Cl | 1.64% (inactive) | 
CCCCOC(=O)COc1ccc(Cl)cc1Cl | 3.37% (inactive) | 
O=[N+]([O-])c1cccc(I)c1 | -8.82% (inactive) | 

SMILES | viability change, negative = cytotoxic | Potency
CCCCC(CC)COCCCN (stereo not given) | -15.5% (inactive) | 
Nc1cc([N+](=O)[O-])ccc1O | -2.35% (inactive) | 
CCCCC(CC)COP(=O)(OCC(CC)CCCC)OCC(CC)CCCC (stereo not given) | -11.3% (inactive) | 
C=CC(=O)OCCCCCCOC(=O)C=C | -98.1% (active) | 
CC1=C(/C=C/C(C)=C/C=C/C(C)=C/C=O)C(C)(C)CCC1 |  | 25.1 µM (active)
Cc1cc(-c2ccc(N=Nc3cc(S(=O)(=O)O)c4ccccc4c3N)c(C)c2)ccc1N=Nc1cc(S(=O)(=O)O)c2ccccc2c1N |  | 31.6 µM (active)
Cc1ccc(O)c(N)c1 |  | 20 µM (active)
NC(=O)c1ccc([N+](=O)[O-])cc1 | -9.93% (inactive) | 
CC(C)OCC1CO1 (stereo not given) | -0.942% (inactive) | 
Cc1cccnc1 | -16.2% (inactive) | 
C/C=C1/C(=O)C[C@H]2[C@@H]3CCC4=CC(=O)CC[C@]4(C)[C@H]3CC[C@]12C |  | 25.1 µM (active)
c1ccc(CSCc2ccccc2)cc1 | 13% (inactive) | 
O=C(O)/C=C/c1ccc(/C=C/C(=O)O)cc1 | -19.5% (inactive) | 
Cc1ccccc1OCC1CO1 (stereo not given) | -8.56% (inactive) | 
Oc1ccc2c(c1)OCO2 | 5.42% (inactive) | 
Cc1ccc2ccc3cccc4ccc1c2c34 | -18.4% (inactive) | 
Oc1cc2c(cc1O)[C@H]1c3ccc(O)c(O)c3OC[C@@]1(O)C2 | -82.8% (active) | 
CCN(CC)c1ccc(N)cc1 | -88.7% (active) | 
CC(=O)OCc1ccc2c(c1)OCO2 | -20.3% (inactive) | 
CCCCCCCCC1CO1 (stereo not given) | -4.19% (inactive) | 
